Test results reported in PubChem BioAssay AID1851 (National Center for Advancing Translational Sciences (NCATS), 2009).
“And” between values parts separate entries of the source, which are not always exact repeats. Equal values may be shown once. Among all 16,000 compounds or so, about 5,800 (36%) were called active. Inconclusive results (about 23%) are left out. The call rests on the fitted dose curve; in most records, active means well fitted curve in the direction sought with a large enough effect; inconclusive means small, poorly fitted or top-dose-only effect, or effect the other way; inactive means no such curve, though single readings can be large or run the other way. The list shows a part of the results.

These compounds were tested against Cytochrome P450 2C19 (Homo sapiens) (UniProt P33261) (assay: Cytochrome panel assay with activity outcomes). Conditions: recombinant CYP, pro-luciferin dealkylation, luminescence, p450-cyp2c19; series mostly up to 57.1 µM; activity, negative = inhibition: at the top concentration.
On the % scale 0 is the no-effect control and ±100 the full control effect.

Cytochrome P450 2C19 (Homo sapiens), sequence (P33261 whole entry, looked up): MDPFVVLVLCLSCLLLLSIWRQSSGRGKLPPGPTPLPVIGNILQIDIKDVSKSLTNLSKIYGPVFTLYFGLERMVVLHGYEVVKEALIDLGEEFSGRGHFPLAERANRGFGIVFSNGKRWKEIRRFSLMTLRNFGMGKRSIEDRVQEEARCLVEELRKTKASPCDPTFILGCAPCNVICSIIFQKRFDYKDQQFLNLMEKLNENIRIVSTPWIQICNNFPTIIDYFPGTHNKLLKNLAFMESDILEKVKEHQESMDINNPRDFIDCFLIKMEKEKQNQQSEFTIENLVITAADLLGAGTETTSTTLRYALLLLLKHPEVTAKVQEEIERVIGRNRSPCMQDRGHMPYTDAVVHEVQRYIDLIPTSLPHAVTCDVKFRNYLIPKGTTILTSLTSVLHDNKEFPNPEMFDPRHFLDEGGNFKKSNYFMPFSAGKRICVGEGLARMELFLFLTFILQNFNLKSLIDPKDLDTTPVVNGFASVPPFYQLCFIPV

| SMILES | activity, negative = inhibition | AC50 |
| --- | --- | --- |
| OCCSCc1cc(Cl)cc(Cl)c1O | -25.3% [at 11.4 µM] (inactive) |  |
| COC(=O)[C@@]1(Cc2ccc(F)cc2)[C@H]2c3cc(C(=O)N4CCCC4)n(CCc4c[nH]c5ccccc45)c3C[C@H]2CN1C(=O)c1ccccc1 |  | 10 µM (active) |
| COc1ncc2nc(C)c(=O)n(CCc3ccccc3)c2n1 |  | 25.1 µM (active) |
| COc1cc(C(=O)NC(=S)Nc2ccc(Cl)c(C(=O)O)c2)cc(OC)c1OC | -6.67% (inactive) |  |
| O=C(Cn1c(SCC(=O)N2CCc3ccccc3C2)nc2ccccc21)NC1CCCC1 |  | 10 µM (active) |
| Nc1c(-c2cccs2)cnn1-c1nc(-c2ccc(F)cc2)cs1 | -22.7% (inactive) |  |
| CCOC(=O)C1CCN(C(=O)c2ccccc2NC(C)=O)CC1 | -27.7% (inactive) |  |
| Cc1cccc(C(=O)N/N=C/c2ccc(OCC(=O)N3CCCCC3)cc2)c1 | -68.9% (inactive) |  |
| O=C(CSc1nncn1-c1ccccc1)Nc1ccc(N2CCOCC2)cc1 | -29.9% (inactive) |  |
| CCN1CCN(Cc2ccc(NC(=O)Nc3cccs3)cc2)CC1 | -25% (inactive) |  |
| FC(F)(F)c1cc(-c2ccco2)nc(NCCc2ccccc2)n1 |  | 1.78 µM (active) |
| CN1CCN(S(=O)(=O)c2cc([N+](=O)[O-])ccc2N2CCCCCC2)CC1 |  | 0.631 µM (active) |
| O=C1C(Cc2ccccc2)NC(=S)N1c1ccccc1 (stereo not given) |  | 3.16 µM (active) |
| Cc1ccc(CSC(N)=Nc2ccccc2)cc1C |  | 2 µM (active) |
| Cc1nc2cncnc2n(Cc2ccccc2)c1=O |  | 0.158 µM (active) |
| O=C1c2cccnc2C(O)N1C1CCCCC1 (stereo not given) | -28.3% (inactive) |  |
| COC(=O)C1=C(C)OC(N)=C(C#N)C1c1cc(OC)ccc1OC (stereo not given) |  | 7.94 µM (active) |
| O=C(/C=C/c1ccc(Cl)cc1)NCCSc1ccccc1 |  | 1.78 µM (active) |
| COc1ccc2[nH]cc(CCNc3ncnc4ccc(-c5c(C)noc5C)cc34)c2c1 |  | 3.98 µM (active) |
| O=C(O)CCCCCNC(=O)c1ccccc1Br | -30.4% (inactive) |  |
| CC(C)CO/N=C1/[C@H]2O[C@@H]2[C@@H](O)[C@H]2[C@H]1CCn1c(=O)n(C)c(=O)n12 | -6.23% [at 11.4 µM] (inactive) |  |
| c1ccc(CNc2ccnc(-c3ccoc3)n2)cc1 |  | 3.98 µM (active) |
| Cc1ccccc1NC1=NC(=S)N(c2ccccc2)C12CCOC(C)(C)C2 (stereo not given) | -25.6% (inactive) |  |
| FC(F)(F)c1cc(CN2CCC3(CCNCC3)CC2)cc(C(F)(F)F)c1 | 0.261% (inactive) |  |
| COc1ccccc1CN1CCCC2(CCN(C(=O)c3ccncc3)CC2)C1 | -42.2% (inactive) |  |
| CCOc1ccc(C2=[N+]([O-])C(C)(C)N(O)C2(C)C)cc1 | 2.26% (inactive) |  |
| CCCCn1c(SCC(N)=O)nc2ccc(N3CCOCC3)cc2c1=O | -12.8% (inactive) |  |

| SMILES | activity, negative = inhibition | AC50 |
| --- | --- | --- |
| CC[N+](CC)(CC)CCOc1ccc(/C=C\c2ccccc2)cc1 | 4.13% (inactive) |  |
| COc1ccc(CN[C@H](C)C(=O)O)cc1 | 24.9% [at 11.4 µM] (inactive) |  |
| CCN(C(=O)CSc1nc2cc(C(=O)OC)ccc2c(=O)n1Cc1ccco1)c1cccc(C)c1 |  | 1.41 µM (active) |
| COc1cc(C(=O)NCc2cccc3ccccc23)cc(Cl)c1OC |  | 3.16 µM (active) |
| Cc1oc(-c2ccccc2F)nc1CS(=O)(=O)CC(=O)NCCCN(C)C1CCCCC1 | -9.67% (inactive) |  |
| CCCS(=O)(=O)N1CCCC(C(=O)NCCCOCC)C1 (stereo not given) | 19.2% (inactive) |  |
| COc1ccc(C(=O)N2CCC3(CC2)CN(C(=O)Nc2ccccc2)C3)cc1 | 7.1% (inactive) |  |
| O=C1OCCC1Sc1nnc(-c2ccc(O)cc2)o1 (stereo not given) |  | 10 µM (active) |
| COc1cc(CNC(C)(C)CO)ccc1OCC(=O)Nc1ccc(Br)cc1 |  | 22.4 µM (active) |
| Cc1nc2cnc(Nc3ccccc3)nc2n(Cc2cccs2)c1=O | -26.1% (inactive) |  |
| CCOc1ccc(NC(=O)c2ccc(OC)cc2)cc1 | -12.6% (inactive) |  |
| O=C(CSCc1ccccc1Cl)NNC(=O)c1ccccc1 |  | 5.01 µM (active) |
| CCOc1cc(/C=C2\CCC/C(=C\c3cc(Cl)c(O)c(OCC)c3)C2=O)cc(Cl)c1O |  | 15.8 µM (active) |
| COc1ccc2[nH]cc(CCNc3nc(-c4ccccc4OC)nc4ccccc34)c2c1 |  | 5.01 µM (active) |
| CCC1(C)Cc2c(sc3nnn(CC(=O)Nc4ccc(C)cc4)c(=O)c23)CO1 (stereo not given) |  | 10 µM (active) |
| C[C@@H](C(=O)Nc1ccc2ccccc2c1)[C@@H]1C[C@@]1(C)[C@@H](NC(=O)c1ccncc1Cl)c1ccccc1 | -38.4% (inactive) |  |
| Cc1ccc(S(=O)(=O)N[C@H](C(=O)N2CCC(C(=O)NCC(=O)O)CC2)C(C)C)cc1 | -10.1% (inactive) |  |
| COCCCNCCCCOc1c(Cl)cc(C)cc1Br | -17.9% (inactive) |  |
| COc1ccc(OCc2nnc(SCC(=O)O)n2N)cc1 | 17.5% (inactive) |  |
| Cc1c(-c2ccc(O)cc2)nn(-c2ccc(O)cc2)c1-c1ccc(OCCN2CCCCC2)cc1 | 25% (inactive) |  |
| O=C(Nc1cccc(F)c1)N1CCC2(CC1)CCN(C(=O)c1csnn1)CC2 | -22.8% (inactive) |  |
| C[C@@H](C1=C(CCN(C)C)Cc2ccccc21)c1ccccn1 |  | 2.51 µM (active) |
| N#CC1=C(SCC(N)=O)NC2=C(C(=O)c3ccccc32)C1c1ccc(Cl)cc1 (stereo not given) |  | 3.98 µM (active) |
| O=C(NCc1ccc(F)cc1)C(c1ccncc1)N(C(=O)c1csnn1)C1CC1 (stereo not given) |  | 3.55 µM (active) |
| C[C@@H](C(=O)Cc1ccc2ccccc2c1)[C@@H]1C[C@@]1(C)[C@@H](NP(=O)(c1ccccc1)c1ccccc1)c1ccccc1 | -26.1% (inactive) |  |
| COc1ccc2c(c1OC)C(=O)N(C(C)C(=O)O)C2=O (stereo not given) | -21.8% (inactive) |  |
| COc1ccc(/C=C/C(=O)Nc2ccccc2C(=O)N2CCCC2)cc1 | -26.3% (inactive) |  |

| SMILES | activity, negative = inhibition | AC50 |
| --- | --- | --- |
| CCNc1ncc2nc(C)c(=O)n(CCc3ccccc3)c2n1 |  | 0.316 µM (active) |
| Cc1cnc(CNc2ncncc2-c2ccc3c(c2)OCO3)cn1 | -31.6% (inactive) |  |
| CCOC(=O)CCc1c(C)nc2ncnn2c1C | -27.2% (inactive) |  |
| Cc1cc(C2(c3cc(C)c(O)c(C(=O)O)c3)OS(=O)(=O)c3ccccc32)cc(C(=O)O)c1O | 12.7% [at 11.4 µM] (inactive) |  |
| Cc1cc(Cl)nc2ccc(Cc3ccc4nc(Cl)cc(C)c4c3)cc12 |  | 0.501 µM (active) |
| O=C(NCC1CCCO1)/C(=C\c1ccco1)NC(=O)c1ccccc1 (stereo not given) | 16.1% (inactive) |  |
| COc1cccc(NC(=O)CSc2nc3ccccc3cc2Cc2ccccc2)c1 |  | 0.251 µM (active) |
| CN(CCc1ccc(Cl)c(Cl)c1)C[C@@H](O)COc1ccc(NS(C)(=O)=O)cc1 |  | 2 µM (active) |
| O=C(O)c1ccccc1-c1ccccc1C(=O)Nc1ccc2c(c1)Cc1cc(F)ccc1-2 | -34% [at 11.4 µM] (inactive) |  |
| O=C(C/C=N/OCc1ccc(F)cc1Cl)c1cnc(-c2ccccc2)s1 |  | 1.26 µM (active) |
| O=S(=O)(c1ccc(Cl)s1)N1CCc2ccccc2C1 |  | 0.708 µM (active) |
| CCOC(=O)c1ccccc1OCc1cc(/C=N/n2cnnc2)ccc1OC |  | 0.794 µM (active) |
| O=c1c(-c2ccc(F)cc2)nc2cnc(N3CCOCC3)nc2n1Cc1cccs1 | -4.15% (inactive) |  |
| O=C(O)c1ccc2c3c1cccc3c(=O)n1c3ccccc3nc21 |  | 3.98 µM (active) |
| COc1ccc(NC(C)=O)cc1NC(=O)CN1CCN(C2c3ccccc3-c3ccccc32)CC1 |  | 2.51 µM (active) |
| COc1ccc(S(=O)(=O)N2CC3C4C=CC(C4)C3C2)cc1 (stereo not given) |  | 0.891 µM (active) |
| COc1ccc(N2CCN(C(=S)Nc3cc(C)ccc3C)CC2)cc1 |  | 5.62 µM (active) |
| Cc1cc(C)n(-c2ccc(F)cc2)c(=O)c1C(=O)O | 10.6% (inactive) |  |
| Cc1cc(C)c(O)c(Cc2cccc(Cc3cc(C)cc(C)c3O)c2O)c1 | 8% [at 11.4 µM] (inactive) |  |
| O=C(Oc1ccccc1)N1CCC2(CC1)CCN(c1cccc(-c3ccccc3)c1)CC2 | 7.79% (inactive) |  |
| CN1CCN(c2ncc3ncc(=O)n(C[C@H]4CCCO4)c3n2)CC1 | -0.787% (inactive) |  |
| O=CN1CCN(C[C@H](O)CN2CCCCC2)CC1 | 10.2% [at 11.4 µM] (inactive) |  |
| Cc1nn(Cc2c(Cl)cccc2Cl)c(C)c1NC(=O)c1cnn2c(C(F)F)cc(-c3ccccc3)nc12 |  | 7.08 µM (active) |
| C/C(CCN1CCCCc2nc(C)c(C)cc21)=N\O[C@@H](C)c1cn([C@H](CO)Cc2ccccc2)nn1 | -12.5% [at 11.4 µM] (inactive) and 36.9% [at 11.4 µM] (inactive) |  |
| CCNc1ncc2nc(C)c(=O)n(Cc3cccc(OC)c3)c2n1 |  | 10 µM (active) |
| Cc1cccc(CNc2nc(-c3cccc(NS(C)(=O)=O)c3)nc3ccccc23)c1 |  | 2.51 µM (active) |
| Cc1cc(C)n(CCCNCC(O)c2ccccc2)n1 (stereo not given) | -21.8% (inactive) |  |

| SMILES | activity, negative = inhibition | AC50 |
| --- | --- | --- |
| COCCn1c(=O)c(CCc2ccccc2)nc2cnc(Oc3cccc(Cl)c3)nc21 |  | 15.8 µM (active) |
| Cc1ccc(C(=O)NCCCN2CCOCC2)cc1N1CCCC1=O | -14.7% (inactive) |  |
| CCN(CC)C(=O)CSc1nnc(-c2ccncc2)n1N | -17.2% (inactive) |  |
| Cc1noc(C)c1-c1nccc(N(C)C)n1 | -28.6% (inactive) |  |
| OC[C@@H]1O[C@@H](n2cnc3cncnc32)[C@@H](O)[C@H]1O | -17.6% (inactive) |  |
| NC(N)=NNC(=O)C(=O)O | 28.3% [at 11.4 µM] (inactive) |  |
| Cn1c(C[C@@H](O)c2nc3ccccc3n2C)nc2ccccc21 | -23.7% [at 11.4 µM] (inactive) |  |
| Cc1ccc(S(=O)(=O)N(C)c2cc(S(=O)(=O)N3CCC(C)CC3)c(C)cc2C)cc1 |  | 3.16 µM (active) |
| COc1ccc(Sc2ccc(NC(=O)c3ccccc3Cl)cc2C#N)cc1 |  | 2.82 µM (active) |
| COc1cccc(C(=O)NCCN2CCN(c3ccc(Cl)cc3)CC2)c1 | -19% (inactive) |  |
| C[N+](C)(N)Cc1csc(-c2ccc(Cl)cc2)n1 | 8.52% [at 11.4 µM] (inactive) |  |
| Cc1ccc(C(=O)CNc2nc3c(c(=O)[nH]c(=O)n3C)n2Cc2ccccc2)cc1 |  | 5.62 µM (active) |
| COCCn1c(=O)c(-c2cccc(C#N)c2)nc2cnc(N3CCN(C)CC3)nc21 | 3.31% (inactive) |  |
| O=C(c1csnn1)N1CCC2(CC1)CCN(c1ccccc1)CC2 | -19.6% (inactive) |  |
| Cc1ccc(Oc2ncc(CN3CCOCC3)s2)cc1 |  | 1.78 µM (active) |
| Cc1ccccc1OCC(=O)Nc1ccc(N2CCN(C(=O)C(C)C)CC2)c(Cl)c1 |  | 8.91 µM (active) |
| CN(C)S(=O)(=O)Oc1cccc(C(=O)Nc2ccc(Cl)c(Cl)c2)c1 |  | 3.98 µM (active) |
| COc1ccc(O[C@H]2C=C[C@@H](c3ccccc3)O[C@H]2CO/N=C2/c3cc(OC)ccc3O[C@@H](c3cccc(OC)c3)[C@H]2O)cc1 |  | 0.501 µM (active) |
| Cc1cccc(NC(=S)NC(=O)c2cccs2)n1 |  | 3.55 µM (active) |
| O=C(O)[C@@H]1[C@@H](C(=O)Nc2ccccc2)[C@@H]2C=C[C@@H]1O2 | -3.64% [at 11.4 µM] (inactive) |  |
| Cc1ccc(C(=O)N/C(=C/C=C/c2ccccc2)C(=O)NCc2ccco2)cc1 |  | 2.24 µM (active) |
| CCSc1ncnc2c1sc1nc(-c3ccco3)c3c(c12)CC(C)(C)OC3 | 6.2% (inactive) |  |
| Cc1nn(-c2ccc(F)cc2)c(C)c1NS(=O)(=O)c1ccc2ccccc2c1 |  | 0.316 µM (active) |
| COc1ccccc1-c1nc(N(C)C)c2ccccc2n1 | -17.2% (inactive) |  |
